Rows were chosen to be rich in hits. Some 1.9% of all compounds tested hit in one or more screens of this group.
S1P4 antag = antagonists of human S1P4 receptor; O95977; S1P4-expressing cells, antagonist mode, reporter read-out; inhibition, % at 4.98 µM; 0.26% of 220,000 active; in the data active = inhibition above about 29%;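 also: 0% = wells stimulated with agonist and 100% = vehicle wells without agonist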
Target sequence (O95977 whole entry, looked up): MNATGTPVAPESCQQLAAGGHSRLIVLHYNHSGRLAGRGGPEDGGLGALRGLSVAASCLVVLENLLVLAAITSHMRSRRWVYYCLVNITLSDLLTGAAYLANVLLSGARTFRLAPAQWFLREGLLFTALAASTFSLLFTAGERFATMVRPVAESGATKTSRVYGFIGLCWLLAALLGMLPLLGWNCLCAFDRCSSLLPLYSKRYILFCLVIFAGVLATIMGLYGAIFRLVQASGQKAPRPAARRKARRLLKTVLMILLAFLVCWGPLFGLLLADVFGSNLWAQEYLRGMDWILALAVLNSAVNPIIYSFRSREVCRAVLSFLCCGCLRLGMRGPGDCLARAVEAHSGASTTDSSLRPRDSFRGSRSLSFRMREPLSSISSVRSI
EP2 antag = EP2 receptor (human) inhibition; P43116; C6 glioma cells expressing human EP2, cAMP TR-FRET; cells stimulated with saturating PGE2; inhibition, % at 25 µM; 0.52% of 260,000 active;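 active = percent inhibition above 40 after rounding to a whole number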;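 also: rat C6 glioma host cells with rolipram phosphodiesterase inhibitor present; the protocol text gives 20 µM as final concentration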
EP2 mod = EP2 receptor (human) modulation; EP2-expressing cells, cAMP HTRF FRET, PGE2 co-stimulation; induction, % at 25 µM; 0.83% of 260,000 active;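 active = compounds whose cAMP rise, as percent of the full-agonist control response, exceeds 60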;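 also: rat C6 glioma line stably carrying human EP2 under a CMV promoter; the protocol text gives 20 µM as final concentration; 100% = response of wells given 1 µM PGE2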
S1P4 ag = activates the human S1P4 receptor | S1P4-expressing cell line, agonist reporter assay | O95977 | activation, % at 4.98 µM | 0.35% of 220,000 active; in the data active = activation above about 11%;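 also: 0% = DMSO vehicle and 100% = reference agonist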
S1P3 antag = antagonists of human S1P3 receptor | Q99500 | CHO S1P3 NFAT-BLA reporter, FRET fluorescence, antagonist mode | inhibition, % at 4.98 µM | 0.27% of 170,000 active | AID 485;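 active = inhibition above the plate cutoff, the mean inhibition of test wells on that plate plus 3 SD, cut at about 28% in these data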;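 also: cells challenged with S1P at its EC80 of 0.8 µM; blue over green emission ratio from cleaved BLA substrate after 4 h stimulation; 0% = S1P-stimulated wells and 100% = unstimulated DMSO-only wells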
An asterisk follows results filed as active; x = no result shown.

SMILES | S1P4 antag | EP2 antag | EP2 mod | S1P4 ag | S1P3 antag
O=S(=O)(Cc1ccccc1)NCc1ccccn1 | -5 | 5 | 5 | -1 | 103*
CCN1/C(=C/c2ccc3cc(C)ccc3[n+]2C)Sc2ccc3sccc3c21 | -10 | 45* | -60 | 0 | -1
COc1ccc(CCNC(=O)CN2C(=O)c3cccc4cccc2c34)cc1 | x | 13 | -51 | x | x
CCN(CC)C(=O)CN1C(=O)COc2ccccc21 | x | 5 | 41 | x | x
COCCN(C(=O)CC1CCCCC1)c1nnc(-c2ccc(Cl)cc2)s1 | x | 15 | -36 | x | x
COc1cc(NS(=O)(=O)c2ccc(NC(=S)NC(=O)c3ccco3)cc2)nc(OC)n1 | -13 | 21 | -17 | 0 | -9
C=CCn1c(N2CCC(C(=O)NC(C)c3ccccc3)CC2)nc2ccccc21 (centres undefined) | x | x | -42 | x | x
CCn1c(C(C)NC(=O)c2ccccc2)n[nH]c1=S (centres undefined) | x | 19 | -2 | x | x
O=C(CSc1ccc(-c2nc3ccccc3[nH]2)cn1)Nc1cccc(F)c1 | x | 49* | -92 | x | x
Cc1cccc2cc(C(c3nnnn3Cc3ccccc3)N3CCc4ccccc43)c(=O)[nH]c12 (centres undefined) | x | 7 | 95* | x | x
CN1CCN(CC(=O)Nc2ccccc2Sc2ccccc2)CC1 | -9 | 7 | 28 | -1 | -5
CCOC(=O)c1cc2c(=O)n3ccccc3nc2n(CC2CCCO2)c1=NC(C)=O (centres undefined) | -23 | 11 | x | 18* | x
CCCS(=O)(=O)C(=C(Nc1ccccc1)Nc1ccccc1)S(=O)(=O)CCC | -9 | 5 | 63* | 0 | x
CC(=O)C1=C(C)NC(SCC(=O)c2ccc(-c3ccccc3)cc2)=C(C#N)C1c1cccnc1 (centres undefined) | 9 | 49* | -22 | -1 | x
CCCC(=O)N1c2cc(C)ccc2-c2c(ssc2=S)C1(C)C | x | 7 | 67* | x | x
CC(=O)[C@]1(O)CC[C@@H]2[C@H]3C[C@@H](C)C4=CC(=O)CC[C@@]4(C)[C@@H]3[C@@H](O)C[C@]21C | x | 50* | 4 | x | x
Cc1cccc(N=N/C(=C\O)C(=O)c2cccs2)c1 | 9 | 7 | 64* | 1 | -7
CC(=O)Nc1ccc(S(=O)(=O)Nc2cccc(-c3csc(C)n3)c2)cc1 | 1 | 9 | -30 | 0 | 7
CCCC(=O)Nc1ccc(NC(=O)CSc2nnc(-c3ccncc3)n2CC)cc1 | x | 9 | 4 | x | x
O=C(NC(=S)Nc1ncc(Br)cc1Br)c1cncc(Br)c1 | -1 | 6 | -19 | -1 | x
Cc1cc(NC(=O)c2ccc(Cl)cc2)c(C(C)C)cc1O | 47* | 15 | -4 | -1 | x
S=C(Nc1ccc2c(c1)Cc1ccccc1-2)Nc1ccc2c(c1)Cc1ccccc1-2 | x | 55* | -14 | x | x
CCCCOc1ccc(/C(O)=C2/C(=O)C(=O)N(Cc3cccnc3)C2c2ccncc2)c(C)c1 (centres undefined) | -7 | 20 | 61* | 3 | -3
O=c1[nH]c(=S)[nH]c2c1CN(CCCN1CCOCC1)CN2 | x | 102* | -42 | x | x
CCCSc1nc(N2CCOCC2)c2c(c1C#N)CC(C)(C)SC2 | -10 | 13 | 65* | 3 | x
SMILES | S1P4 antag | EP2 antag | EP2 mod | S1P4 ag | S1P3 antag
Cc1ccc2nc(Cl)nc(-c3ccccc3)c2c1 | -7 | 9 | 52 | 1 | -2
COC(=O)c1cc2occc2n1Cc1c(F)cccc1Cl | -5 | 15 | 64* | 1 | -5
COc1ccccc1-c1nnc2n1N=C(c1ccc(O)c(O)c1)CS2 | -8 | 4 | -5 | 0 | x
CC1CCN(CCOc2ccccc2-c2ccccc2)CC1 | 7 | 12 | 28 | 7 | 2
CN1CCc2ccccc2[C@H]1Cc1ccccc1NC(=O)c1sc2ccccc2c1Cl | x | 42* | 45 | x | x
Cc1cc(C(=O)NCC(=O)OCC(=O)NCCc2ccccc2)ccc1[N+](=O)[O-] | -8 | 7 | 6 | 0 | 5
CC(C)c1nnc(SCC(=O)Nc2ccc(Cl)cc2)n1C | x | 7 | 8 | x | x
O=C1CN(C(=O)CSc2nc(C3CCCCC3)nc3ccccc23)c2ccccc2N1 | x | 7 | 55 | x | x
CC(Sc1nc2ccccc2[nH]1)C(=O)Nc1ccc(Cl)cc1 (centres undefined) | x | 9 | -74 | x | x
O=C(Oc1ccc(Cl)cc1)c1ccco1 | x | 13 | -61 | x | x
CCC(=O)Nc1cccc(C(=O)/C=C/c2ccc(F)cc2)c1 | 25 | 11 | -53 | 0 | -11
COc1ccc(-c2csc3nc(C)nc(N4CCN(C(C)=O)CC4)c23)cc1OC | -15 | 3 | -3 | 2 | -15
COc1cccc(/C(O)=C2/C(=O)C(=O)N(CCN3CCOCC3)C2c2ccc(C)o2)c1 (centres undefined) | x | 9 | 20 | x | x
O=C(O)CCC(O)=C1S(=O)(=O)OCCOS1(=O)=O | x | 43* | 29 | x | x
CCN(CC)c1ccc(/C=N/Nc2nc3ccccc3[nH]2)c(O)c1 | 2 | 61* | -56 | 0 | x
COc1ccc(NC(=O)C(=O)N2N=C3CCCCC3C2(O)C(F)(F)F)cc1 (centres undefined) | -14 | 10 | 61* | -1 | -12
CC(C)n1c(=O)oc2cc(S(=O)(=O)NCc3nccn3C)ccc21 | x | 8 | -37 | x | x
NC(=O)c1c(N)sc2c1CCC2 | 3 | 4 | -12 | -1 | -43
CC1=CC(=O)c2c(O)ccc(O)c2C1=O | -3 | 84* | -51 | -2 | -8
CC(C)OC(=O)CNc1n[nH]c(=S)[nH]c1=O | -3 | 101* | -30 | 0 | -15
O=C(CSc1n[nH]c(-c2ccncc2)n1)c1ccccc1 | -16 | 14 | 6 | 0 | 72*
Cc1ccc2cc(C(c3nnnn3C3CCCCC3)N3CCCCC3)c(=O)[nH]c2c1 (centres undefined) | x | 10 | 6 | x | x
CC[C@H](Cn1ncc2ccccc2c1=O)NC(=O)c1cnn2cccnc12 | x | x | -47 | x | x
COC(=O)c1c(NC(=O)C(C)C)sc(C(=O)NC2CCCCC2)c1C | x | 9 | -10 | x | x
Oc1cc(O)c2c(c1)O[C@H](c1ccc(O)c(O)c1)[C@@H](O)[C@@H]2c1c(O)cc(O)c2c1O[C@@H](c1ccc(O)c(O)c1)[C@H](O)C2 | x | 51* | 17 | x | x
SMILES | S1P4 antag | EP2 antag | EP2 mod | S1P4 ag | S1P3 antag
Cc1cc(C(=O)NCC(=O)N2CCC3(CC2)NC(=O)c2ccccc2N3)c(C)o1 | x | 10 | 9 | x | x
CCN(CC)C(=S)SCC(=O)c1ccccc1 | -5 | 7 | -30 | 2 | x
COc1cccc(CC(=O)N2CCC[C@H](Cn3nc(-c4cccs4)ccc3=O)C2)c1 | x | 7 | -24 | x | x
O=C(CN1CCC(c2ccc(F)cc2)CC1)NCc1ccco1 | x | 4 | -89 | x | x
Cc1ccc(S(=O)(=O)NCCC(c2ccccc2)c2ccco2)cc1 (centres undefined) | -11 | 4 | 64* | 0 | -8
CSc1ncc(C(=O)N2CCC(O)(c3ccccc3C)CC2)cn1 | x | 8 | -14 | x | x
CCN1CCOC(CC(=O)Nc2cccc(C)c2)C1=O (centres undefined) | x | 5 | 69* | x | x
O=S(=O)(c1ccc2ccccc2c1)N1C=CC(C(F)(F)F)=NCC1 | -17 | 18 | -42 | 2 | x
CC(=O)Oc1ccc2c(c1)O/C(=C\c1ccncc1)C2=O | 23 | 12 | -4 | -1 | 1
c1ccc([C@H](c2cccc3c2ccc2ccccc23)[C@H](c2ccccc2)c2cccc3c2ccc2ccccc23)cc1 | x | 41* | 8 | x | x

Screening data as filed in PubChem.
